This is part of a sample that, as a whole, favours compounds with a hit. Of some 83,000 tested, about 20% had one in any assay.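 In brief: 96-well plates, 48 h treatment, single concentration, percent growth endpoint.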 Active and inactive are the calls of the source.

This experiment relates to M14 melanoma. The experiment can be described thus: NCI-60 one-dose screen, 48 h (100 = growth as untreated, 0 = no growth, -100 = all killed). The note with it: 10 µM unless noted. As for the experimental part:
Growth inhibition of the M14 human tumor cell line is measured as a screen for anti-cancer activity. Cells are grown in 96 well plates and exposed to the test compound for 48 hours. Compounds are tested at a single concentration, which is 10^-5 M for most compounds. The reported endpoint is percent growth (GI% or GIPRCNT), where numbers from 0 - 100% represent growth inhibition, and numbers from -100% - 0 represent cell death. For example, a value of 40 represents 60% growth inhibition. A value of 0 means no net growth occurred over the course of the experiment. A value of -40 indicates 40% of cells at the beginning of the experiment died by the end of the experiment. A value of -100 means all cells are dead at the end of the experiment.
NCI-60 Human Tumor Cell Lines Screen was performed using the standard one-dose NCI protocol, which is described in more detail at https://dtp.cancer.gov/discovery_development/nci-60/default.htm.
Compounds with GIPRCNT values below 10 were considered active. Activity score was based on GIPRCNT using the following formula: […]
Score is 0 for GIPRCNT values of 100 or above, 50 for GIPRCNT values of 0, and 100 for GIPRCNT values of -100.
As for `C#C[C@]1(O)CC[C@H]2[C@@H]3CC=C4c5sc(Nc6cccc(Cl)n6)nc5CC[C@]4(C)[C@H]3CC[C@@]21C`, the growth was -22.8% (active).
Then `COc1cc(O)c2c(c1)/C=C/C[C@H](O)[C@H](O)C(=O)/C=C\C[C@H](C)OC2=O`, with -22.7% (active); and `CCN(CC)Cc1c(-c2cccc(OC(F)(F)F)c2)[nH]c2ccc(N3CCCC3)cc2c1=O`, with 96.9% (inactive).
In the case of `COc1ccc2oc3c4[nH]c5ccccc5c4c4c(c3c2c1)C(=O)N(O)C4=O`, the growth is 102% (inactive).
Then `C/C(=N\NC(=O)CSc1nc2sc3c(c2c(=O)n1-c1ccccc1)CCC(C)C3)c1ccc(Cl)cc1` (stereo not given), with -34% (active); and `CC1OC(O[C@@H]2[C@H](O)C(CO)OC(O[C@H]3COC(O[C@H]4CC[C@]5(C)[C@H]6CC[C@]78OC[C@@]9(CC[C@](C)(C=O)C[C@H]97)C(=O)C[C@@]8(C)[C@]6(C)CC[C@H]5C4(C)C)[C@@H](O)[C@@H]3O)[C@H]2OC2OC[C@@H](O)[C@@H](O)[C@@H]2O)[C@@H](O)[C@@H](O)[C@H]1O` (stereo not given in full), with 96.9% (inactive).
With `Cn1nc(Nc2ccccc2)c(C(=O)NN)c1N` the figure was 101% (inactive); with `Cc1ccc(/C=C/CC(=O)Nc2ccc(C(=O)Nc3ccc(F)cc3N)nc2)cn1`, 35.5% (inactive).
Then `COc1ccc(C(=O)n2cc(C=O)c3ccccc32)cc1`, with 82.8% (inactive); and `NC(=O)C(=Cc1ccc(Cl)cc1)C(N)=O`, with 70.3% (inactive); and `N#C/C(=C\c1ccc2ccccc2c1)C(=O)Nc1sc2c(c1C#N)CCC2`, with 106% (inactive).
On to `N#C/C(=C\c1ccc(N2CCCCC2)cc1)C(=O)Nc1sc2c(c1C#N)CCC2`, for which the growth was 102% (inactive).
Then `O=c1cc(-c2ccccc2)nc2sc(-c3c[nH]c4ccc(F)cc34)nn12`, with 63.5% (inactive); and `Cc1cc(F)cc(NS(=O)(=O)c2ccc(-c3cnc(C4CC4)o3)cc2)c1`, with 19.5% (inactive).
`Cc1ccccc1/C=C/c1nn2c(-c3ccoc3C)nnc2s1`: the growth is 99% (inactive).
On to `O=C1c2cc(Br)ccc2-n2c1nc1cc(Br)ccc1c2=O`, for which the growth was 72.2% (inactive).
For the compound `COc1ccc(C(=O)c2c(N)c(C#N)cn2-c2cccc(OC)c2)cc1`, the growth is 10.3% (inactive).
Then `CCCCCc1ccc(S(=O)(=O)N(C(C)=O)c2cccc(-c3csc(N(CCN4CCN(C)CC4)C(C)=O)n3)c2)cc1`, with -71.7% (active).
With `CC[C@@](C)(NC(=O)C(C)(C)NC(=O)[C@@H](NC(=O)[C@@H]1CCCN1C(=O)C(C)(C)NC(=O)[C@H](CC(C)C)NC(=O)CNC(=O)C(C)(C)NC(=O)[C@@H](NC(=O)C(C)(C)NC(=O)[C@H](CCC(N)=O)NC(=O)[C@H](C)NC(=O)C(C)(C)NC(=O)[C@H](C)NC(=O)C(C)(C)NC(=O)[C@H](C)NC(=O)C(C)(C)NC(C)=O)C(C)C)C(C)C)C(=O)N[C@@H](CCC(N)=O)C(=O)N[C@@H](CCC(N)=O)C(=O)N[C@H](CO)CC1CCCCC1`, the growth was 58.4% [5 µM] (inactive).
Then `Cc1cc(O)c(=O)cc2c1C[C@H]1CC(C)(C)/C=C/C[C@]3(C)Oc4cc(=O)c(O)cc(C)c4C[C@H]3C[C@H](O)[C@@]1(C)O2`, with -25.9% (active); and `O=C(/C=C1\C=CN(CCCCCCF)c2ccccc21)n1ccc2ccccc21`, with 92% (inactive); and `COc1c([C@@H](CC(C)C)OC(C)=O)ccc2c1C(=O)OCc1cc(C)cc(O)c1O2`, with 44.3% (inactive).
Take `CCc1ccc(NC(=O)N[C@@H](Cc2cc(F)cc(F)c2)C(=O)N[C@@H]2C(=O)N3CCC[C@H]3C(=O)N3CCO[C@H](C)[C@H]3C(=O)N[C@@H](CO)C(=O)N3C[C@H](C)C[C@H]3C(=O)O[C@H]2C)c(F)c1`: the growth is 24% (inactive).
Then `CC(=O)Nc1ccc(NC(=O)Nc2cccc(-c3nc(-c4ccc(NC(=O)c5cccs5)cc4Cl)no3)c2)cc1C(F)(F)F`, with -59.2% (active); and `c1cncc(-c2cn3nc(-c4c[nH]c5ccccc45)sc3n2)c1`, with 37% (inactive).
Then `C=C(C)C(=O)O[C@H]1C[C@@]2(C)OC(=CC2=O)/C(C)=C\[C@H]2OC(=O)C(=C)[C@H]12`, with -37% (active).
With `CCOc1c(C#N)c(Nc2ccc(S(N)(=O)=O)cc2)c(C#N)c2nnc(C)n12` the figure was 100% (inactive).
As to `COc1ccc(-c2nc(SCCC(C)C)nc(N/N=C\c3ccc(O)cc3)c2C#N)cc1`, the growth is 76.6% (inactive).
As to `CCC(CC)n1c(=O)c(SC2=NC3C(NN2)N(CC)C(=O)N3CC)c(C(=O)O)c2ccccc21` (stereo not given), the growth was 16% (inactive).
Then `C=C(C)C(=O)O[C@H]1C[C@@]2(C)OC(=CC2=O)[C@H](C)[C@H](O)[C@H]2OC(=O)C(=C)[C@@H]21`, with 71.7% (inactive); and `Cc1cn(-c2cc(NC(=O)c3cncc(C#Cc4cnc5ccc(O[C@H]6CCOC6)nn45)c3)cc(C(F)(F)F)c2)cn1`, with 57.7% (inactive); and `O=C(CN1CCN(c2cc(=O)n(-c3ccccc3)c3ccccc23)CC1)Nc1ccc([N+](=O)[O-])cc1`, with 99% (inactive).
With `C#C[C@]1(O)CC[C@H]2[C@@H]3CC=C4c5sc(-c6ccccn6)nc5CC[C@]4(C)[C@H]3CC[C@@]21C` the figure was 74.8% (inactive).
Take `O=C(NNc1nc2cc(F)ccc2n2cncc12)c1cnccn1`: the growth was 0.271% (active).
With `CS(=O)c1nccc(-c2c(-c3ccc(F)c(OCCc4ccccc4)c3)nc3sccn23)n1` (stereo not given) the figure was 76% (inactive); with `COc1cc2cc(Oc3ccc(NC(=O)Nc4cc(C(F)(F)F)cc(C(F)(F)F)c4)cc3)c(C)nc2cc1OCCN(C)C`, 107% (inactive).
Regarding `CCOC(=O)c1c(NCC(=O)Nc2cccc([N+](=O)[O-])c2)sc2c1CCCC2`, the growth was -85.2% (active).
With `COc1cc(/C=N/n2cnc3oc(-c4ccccc4)cc3c2=N)cc(CN2CCOCC2)c1O`, the growth was 73% (inactive).
Turning to `Cc1cc(O)c2c(c1)C(=O)C(c1c(C)cc3c(c1O)C(=O)C=CC3=O)=CC2=O`, the growth was 93.1% (inactive).
Then `NC(=O)N1N=C(c2cc3ccccc3oc2=O)CC1c1cn(-c2ccccc2)nc1-c1ccc(Cl)cc1` (stereo not given), with 43.9% (inactive).
